In the library only some 7.9% were active in any assay of this set; here they are far more common.
MCF10A rerep = A quantitative high throughput screen for small molecules that induce DNA re-replication in MCF 10a normal breast cells; MCF 10A DNA re-replication, Hoechst nuclear intensity, 48 h; Potency, µM (titrated, usually from 46.1 µM), for the others: at the top dose activity, positive = re-replication, usual class: activators; hit rate 2.9% among 350,000; further: % of control where 0% means no effect; nearly all actives have a fitted effect of over 50% in size
KB-3-1 cytotox = qHTS assay for MDR1-selective chemotherapeutics: Primary screen using the parental adenocarcinoma cell KB-3-1. KB-3-1 viability, CellTiter-Glo ATP luminescence, 72 h. Potency, µM (doses to about 46.1 µM), actives largely listed as cytotoxic. hit rate 1.4% among 400,000; further: on the % scale 0 is the no-effect control and ±100 the full control effect; nearly all actives have a fitted effect of over 60% in size
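Parental KB-3-1 viability, qHTS format: 72 h compound exposure, 37 °C; CellTiter-Glo; media-only wells and DMSO plates as controls; concentration-effect fits on corrected data.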
HT1080 IDH1KD tx = qHTS for induction of synthetic lethality in tumor cells producing 2HG: qHTS for the HT-1080-IDH1KD cell line; HT-1080 IDH1 knockdown viability, ATP luminescence, 48 h; Potency, µM (series often up to 46.1 µM), without a hit: at the top dose activity, negative = toxicity, usual class: cytotoxic; AID 686971, 2013; hit rate 2% among 360,000;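 further: 0% = DMSO wells and -100% = cell-free medium wells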
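Assay cells: HT-1080 with IDH1 knockdown, 750 per well, RPMI/5% FBS. Exposure: 48 h at 37 °C following 2 h pre-incubation. Read: CellTiter-Glo luminescence; fitted concentration-response, curve class assigned.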
SW480 rerep = A quantitative high throughput screen for small molecules that induce DNA re-replication in SW480 colon adenocarcinoma cells; SW480 DNA re-replication, Hoechst DNA content imaging, 48 h; Potency, µM (doses to about 46.1 µM), without a hit: at the top dose re-replication activation, usual class: activators; hit rate 1.8% among 340,000; AID 624297, 2012; further: % of control where 0% means no effect; nearly all actives have a fitted effect of over 55% in size
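SW480 cells exposed to compounds for 48 hr at 37 C, 5% CO2, then Hoechst-stained 40 min. Nuclear DNA content imaged by fluorescence scanning (405 nm excitation, 500-530 nm emission); re-replication scored as increased high-intensity nuclei.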
HT1080-NT tox = qHTS for induction of synthetic lethality in tumor cells producing 2HG: qHTS for the HT-1080-NT fibrosarcoma cell line; HT-1080-NT fibrosarcoma viability, CellTiter-Glo ATP luminescence, 48 h; Potency, µM (series often up to 46.1 µM), for the others: at the top dose activity, negative = less viability, most hits filed as cytotoxic; hit rate 1.6% among 360,000;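 further: NT is the 2HG producing partner of a matched IDH1 knockdown line; 0% = DMSO-treated cells and -100% = media-only wells without cells; nearly all actives have a fitted effect of over 55% in size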
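Compounds were tested in concentration-response format on HT-1080-NT cells for 48 hours at 37 degrees C. Cell viability came from CellTiter-Glo luminescence; curves were classified by r2, response magnitude and activity.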
KB-V1 MDR tox = qHTS assay for MDR1-selective chemotherapeutics: Primary screen using the drug-selected MDR subline cells KB-V1 | Potency, µM (doses to about 46.1 µM), hits mostly cytotoxic | AID 1347076, 2019 | KB-V1 MDR cells viability, CellTiter-Glo, 72 h | hit rate 3.4% among 400,000; further: on the % scale 0 is the no-effect control and ±100 the full control effect; nearly all actives have a fitted effect of over 60% in size
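Drug-selected KB-V1 cells, grown in DMEM lacking phenol red with 10% FBS, receive compound titrations; after three days at 37 degrees C, surviving cell ATP is quantified by CellTiter-Glo luminescence and responses normalized and curve-fitted.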
Starred values were filed as active, the others as inactive; i = inactive; ? = inconclusive; nt = no result given; [ ] = remark or other dose. The call rests on the fitted dose curve; in most records, active means well fitted curve in the direction sought with a large enough effect; inconclusive means small, poorly fitted or top-dose-only effect, or another doubt; inactive means no such curve, though single readings can be large; an effect the other way counts as inactive or inconclusive. Potency means the concentration at half of the fitted maximal effect.

SMILES	MCF10A rerep	KB-3-1 cytotox	HT1080 IDH1KD tx	SW480 rerep	HT1080-NT tox	KB-V1 MDR tox
CCNc1nc(N)c(C(=O)c2ccc(Cl)s2)s1	0.92µM*	?	-13%	?	-11%	?
CC1=C(C(=O)OCc2ccccc2)C(c2ccc(N(C)C)cc2)NC(=O)N1 (stereo not given)	?	i	-8%	?	-19%	?
O=C(Cc1ccc(Cl)cc1)c1c[nH]c(C(=O)NCCCn2ccnc2)c1	1.8µM*	i	-1%	-81%	-11%	i
C/C(=N\Nc1cc(N2CCOCC2)nc(C)n1)c1ccc(F)cc1	-10%	i	-16%	?	-18%	i
COC(=O)CCN1CCC(c2cc(-c3cccc(C(F)(F)F)c3)n[nH]2)CC1	5%	i	17%	4%	-3%	i
CC(Nc1nc(-c2cccnc2)nc2ccccc12)c1ccc(F)cc1 (stereo not given)	?	?	?	4%	-27%	18µM*
Cc1cc(Cl)c(S(=O)(=O)NC2CCCC2)cc1OCC(=O)NC1CCCCC1	17%	?	20µM*	14%	-1%	i
O=C(CN(c1ccccc1)S(=O)(=O)c1ccc(F)cc1)NC1CCS(=O)(=O)C1 (stereo not given)	-11%	i	-12%	-3%	6%	i
Cc1cc(C)c2c(CN3CCN(Cc4ccc5c(c4)OCO5)CC3)cc(=O)oc2c1	29%	?	-2%	-3%	-4%	i
Oc1c(Cl)cc(Cl)cc1C=Nc1ccc2c(c1)OCCO2	?	i	-16%	4%	-18%	i
Cc1cccnc1CCNC(=O)CCc1nnc(CCc2ccccc2)o1	14%	i	8%	1%	1%	i
CCc1nc2c(OCc3cc(Cl)cc(Cl)c3)cccn2c1N(C)C(=O)Nc1ccccc1OC	nt	?	?	nt	?	21µM*
Oc1oc(-c2ccco2)nc1C=Nc1cccc(Cl)c1	-3%	i	3%	?	2%	i
CCCCNS(=O)(=O)c1ccc(NC(=O)c2c(-c3ccccc3Cl)noc2C)cc1	?	i	?	11%	?	21µM*
C#Cc1cccc(Nc2nc(NC(C)C)nc3ccsc23)c1	nt	i	21µM*	nt	?	?
CN1CCN(C(=S)NC(=O)/C=C/c2cccs2)CC1	-12%	i	-1%	-33%	-1%	i
COc1ccccc1CN1CCC(CNS(=O)(=O)c2cc(-c3cc(C)no3)ccc2C)CC1	3%	i	?	32%	?	i
Oc1ccccc1C=NN=Cc1ccccc1Cl	0%	i	-3%	1%	1%	?
CCc1ccc(OCCNC(=O)c2ccccc2SCc2ccc(F)cc2)cc1	?	i	-1%	-8%	-6%	18µM*
COc1ccc(CNC(=O)Oc2ccccc2)cc1Cl	19%	i	-24%	2%	-28%	i
O=C(c1cc(C2CC2)nc2ccccc12)N1N=C(C(F)F)CC1(O)C(F)F (stereo not given)	?	i	-1%	24%	-1%	?
O=C(N/N=C/c1sc(=O)[nH]c1-[n+]1ccc2ccccc2c1)c1ccccc1[O-]	5%	8.2µM*	-20%	140%	-19%	?
FC(F)(F)c1cc(Oc2ccccc2)nc(-c2ccccn2)n1	18%	?	-29%	?	?	15µM*
CCOC(=O)c1ccc(NC(=O)COc2ccc(CNCCO)cc2OCC)cc1	0%	i	?	-1%	?	i
CC1(C)CC2(CC(c3ccccc3F)c3cc(Cl)c(O)cc3O2)NC(=S)N1 (stereo not given)	4%	i	?	1%	?	?
SMILES	MCF10A rerep	KB-3-1 cytotox	HT1080 IDH1KD tx	SW480 rerep	HT1080-NT tox	KB-V1 MDR tox
CN1CCN(CC(O)COC(c2ccc(Cl)cc2)c2ccc(Cl)cc2)CC1 (stereo not given)	21µM*	i	?	19%	?	i
COc1ccc(C2CC(c3ccc(Cl)cc3)=NN2c2ccc(S(N)(=O)=O)cc2)cc1 (stereo not given)	?	?	?	0.82µM*	?	i
CCCCNc1c2c3c(cccc3n(C)c1=O)C(=O)c1ccccc1-2	?	?	?	5.8µM*	?	?
c1ccc2c(c1)[nH]c1c(N3CCOCC3)ncnc12	0%	i	-23%	27%	-21%	?
COc1ccc(-c2cc3ccc(O)cc3oc2=O)cc1	18µM*	i	-22%	18µM*	-8%	i
CC(C)(C)c1ccc(-c2nnc(-c3ccccc3NC(=O)c3ccc(F)cc3F)o2)cc1	nt	i	nt	nt	nt	i
CSCCC(NC(=O)COc1ccccc1)C(=O)N(C)CC(=O)Nc1ccc(Cl)cc1 (stereo not given)	5%	i	-8%	5%	-11%	3.7µM*
C[C@@H]1CN([C@@H](C)CO)C(=O)c2cccc(NS(C)(=O)=O)c2O[C@H]1CN(C)C(=O)Nc1ccc(F)cc1	-24%	i	-1%	-29%	8%	i
CCCS(=O)(=O)N1CCCC(c2nc(-c3ccc(OC)cc3)no2)C1 (stereo not given)	10%	i	6%	6%	5%	13µM*
Cc1ccc(C)c(NC(=O)c2cc(=O)c3ccccc3o2)c1	?	i	27%	0%	14%	15µM*
Cc1cccc(OCCSc2nc(N)cc(N)n2)c1	?	?	2%	16µM*	2%	?
NC(=O)c1cc2ccccc2o/c1=N\NC(=O)c1ccccc1O	-1%	i	10%	-19%	3%	i
Cc1ccccc1Cn1c(=N)n(CC(=O)c2ccc([N+](=O)[O-])cc2)c2ccccc21	?	?	-19%	1%	-28%	18µM*
COc1ccc(/C=N/NC(=S)Nc2cc(S(=O)(=O)N3CCOCC3)ccc2N2CCOCC2)cc1O	?	?	16µM*	?	21µM*	?
CC(C)c1cc(C(=O)Nc2ccc3c(c2)OCO3)no1	0%	i	-29%	-19%	-15%	i
O=C(Nc1ccc(F)cc1F)c1cccc(C(=O)Nc2ccc(F)cc2F)n1	6.5µM*	nt	15%	16µM*	13%	nt
CC(=O)c1c(C)[nH]c(C(=O)Nc2ccc(Cl)cc2)c1C	14%	i	-27%	-2%	-2%	i

High-throughput results from PubChem BioAssay.
